Laboratory results taken from PubChem BioAssay (EPA / NIEHS).
Where “and” joins values, the source holds several entries; their conditions need not be identical. Equal values may be shown once. More than one record can exist for a structure, and the calls need not agree. Calls of active or inactive are those of the source. How the source made its calls: active means hit-call score of the fitted dose curve at least 0.9, where 1 is the maximum; inactive means score below 0.9.

system: not listed separately; assay: ATG_CRE_CIS: Attagene CIS-FACTORIAL HepG2 Assay for human cAMP Responsive Element (CRE) binding protein 3 (AID 2282926); details: HepG2 CRE cis-reporter, Attagene multiplexed mRNA; actives raise or lower the signal
Outline: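 Assay format: transient reporter transfection of HepG2, 24 h treatment, total RNA isolation with DNase I step. Reporter abundance read by fluorescence after PCR and capillary separation; DMSO-normalised gain or loss fitting.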

| SMILES | outcome | AC50 |
| --- | --- | --- |
| Cc1ccc(N=Nc2c(O)ccc3ccccc23)c(C)c1 | inactive |  |
| CC1CCC(CO)CC1 (stereo not drawn) | inactive |  |
| CC1COCc2cc3c(cc21)C(C)(C)C(C)C3(C)C (stereo not drawn) | inactive |  |
| O=S(=O)(O)c1ccc2cc(O)ccc2c1 | inactive |  |
| Cc1cc(C(=C2C=CC(=Nc3ccc(S(=O)(=O)O)cc3)C=C2)c2ccc(Nc3ccc(S(=O)(=O)O)cc3)cc2)cc(S(=O)(=O)O)c1N | inactive |  |
| CCCCCCCCCCCC(=O)NCCCN(C)C |  | 20.3 µM (active) |
| C=CC(=O)OCCC(F)(F)C(F)(F)C(F)(F)C(F)(F)C(F)(F)C(F)(F)F | inactive |  |
| CCOCCOCC | inactive |  |
| Cc1cc(Cc2cc(C)cc(C(C)(C)C)c2O)c(O)c(C(C)(C)C)c1 |  | 23.7 µM (active) |
| COc1cc([N+](=O)[O-])ccc1N | inactive |  |
| O=S(=O)(c1ccc(OCc2ccccc2)cc1)c1ccccc1O |  | 14.9 µM (active) |
| CCCCCCC(C)(C)C(=O)O | inactive |  |
| C[N+](C)(CCCNS(=O)(=O)CCC(F)(F)C(F)(F)C(F)(F)C(F)(F)C(F)(F)C(F)(F)F)CC(=O)[O-] | inactive |  |
| Cc1cccc2c1ccc1ccccc12 | inactive |  |
| CCc1cccc(CC)c1NC(=O)C(=O)O | inactive |  |
| COC1=CC(=O)C[C@@H](C)[C@]12Oc1c(Cl)c(OC)cc(OC)c1C2=O |  | 130 µM (active) |
| CCOC(=O)CN[C@@H](C(=O)N1CC[C@H]1C(=O)NCc1ccc(/C(N)=N/O)cc1)C1CCCCC1 | inactive |  |
| O=C(CC(=O)C(F)(F)C(F)(F)C(F)(F)F)c1cccs1 |  | 44.6 µM (active) and 67.1 µM (active) |
| C=CC(=O)OCCC(F)(F)C(F)(F)C(F)(F)C(F)(F)C(F)(F)C(F)(F)C(F)(F)C(F)(F)F | inactive |  |

| SMILES | outcome | AC50 |
| --- | --- | --- |
| c1cc[nH]c1 | inactive |  |
| CCc1ccccc1O | inactive |  |
| CCCCCCc1ccc(N)cc1 | inactive |  |
| COc1ccccc1NC(=O)c1cc2ccccc2cc1O |  | 31.6 µM (active) |
| C=COC(=O)C(C)(C)CCCCCC | inactive |  |
| O=C1OC(=O)c2cc(-c3ccc4c(c3)C(=O)OC4=O)ccc21 | inactive |  |
| Cc1cc(C(C)(C)C)c(O)c(C(C)(C)C)c1 | inactive |  |
| CCCCCCCCCCCC(=O)O | inactive |  |
| CC1=CC(=O)c2ccccc2C1=O | inactive |  |
| CCCCCCCCCCCC | inactive |  |
| CC(O)COc1ccccc1 (stereo not drawn) | inactive |  |
| COc1ccc(C#N)cc1 | inactive |  |
| CCC(=O)O | inactive |  |
| O=C(C=C(O)C(F)(F)F)C(F)(F)F | inactive |  |
| O=C(O)C(=O)O | inactive |  |
| COC(=O)CC(C(C)=O)C(=O)OC (stereo not drawn) | inactive |  |
| FC(F)(F)N1C(F)(F)C(F)(F)OC(F)(F)C1(F)F | inactive |  |
| CC(C)CCOCCC(C)C | inactive |  |
| CCCCCCCCCCCCCCCC(=O)OC | inactive |  |

biological target: CCAAT/enhancer-binding protein beta (Homo sapiens) (UniProt P17676); assay: ATG_C_EBP_CIS: Attagene CIS-FACTORIAL HepG2 Assay for human CCAAT/Enhancer Binding Protein (C/EBP) beta (AID 2282927); details: HepG2 Attagene cis-factorial transcription factor reporter; actives raise or lower the signal
Outline: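 RT-PCR/capillary electrophoresis fluorescence of reporter mRNA, 24 h post-dose, in HepG2 cells carrying transfected cis-promoter reporter units. Bidirectional curve fitting against DMSO baseline captures gain or loss of signal.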

Chain of CCAAT/enhancer-binding protein beta (Homo sapiens) (P17676 whole entry, looked up): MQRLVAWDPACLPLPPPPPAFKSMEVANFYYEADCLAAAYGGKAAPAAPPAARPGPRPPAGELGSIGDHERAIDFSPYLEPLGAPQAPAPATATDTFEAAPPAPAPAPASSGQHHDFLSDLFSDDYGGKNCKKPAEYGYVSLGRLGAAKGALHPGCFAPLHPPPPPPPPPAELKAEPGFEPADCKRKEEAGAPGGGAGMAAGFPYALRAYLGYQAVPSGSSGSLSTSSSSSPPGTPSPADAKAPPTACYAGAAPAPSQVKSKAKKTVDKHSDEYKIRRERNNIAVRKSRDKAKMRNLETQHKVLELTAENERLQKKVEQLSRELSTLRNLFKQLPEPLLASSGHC

| SMILES | outcome | AC50 |
| --- | --- | --- |
| Cc1ccc(N=Nc2c(O)ccc3ccccc23)c(C)c1 | inactive |  |
| CC1CCC(CO)CC1 (stereo not drawn) | inactive |  |
| CC1COCc2cc3c(cc21)C(C)(C)C(C)C3(C)C (stereo not drawn) | inactive |  |
| O=S(=O)(O)c1ccc2cc(O)ccc2c1 | inactive |  |
| Cc1cc(C(=C2C=CC(=Nc3ccc(S(=O)(=O)O)cc3)C=C2)c2ccc(Nc3ccc(S(=O)(=O)O)cc3)cc2)cc(S(=O)(=O)O)c1N | inactive |  |
| CCCCCCCCCCCC(=O)NCCCN(C)C | inactive |  |
| C=CC(=O)OCCC(F)(F)C(F)(F)C(F)(F)C(F)(F)C(F)(F)C(F)(F)F | inactive |  |
| CCOCCOCC | inactive |  |
| Cc1cc(Cc2cc(C)cc(C(C)(C)C)c2O)c(O)c(C(C)(C)C)c1 |  | 31.8 µM (active) |
| COc1cc([N+](=O)[O-])ccc1N | inactive |  |
| O=S(=O)(c1ccc(OCc2ccccc2)cc1)c1ccccc1O |  | 23.1 µM (active) |
| CCCCCCC(C)(C)C(=O)O | inactive |  |
| C[N+](C)(CCCNS(=O)(=O)CCC(F)(F)C(F)(F)C(F)(F)C(F)(F)C(F)(F)C(F)(F)F)CC(=O)[O-] | inactive |  |
| Cc1cccc2c1ccc1ccccc12 | inactive |  |
| CCc1cccc(CC)c1NC(=O)C(=O)O | inactive |  |
| COC1=CC(=O)C[C@@H](C)[C@]12Oc1c(Cl)c(OC)cc(OC)c1C2=O | inactive |  |
| CCOC(=O)CN[C@@H](C(=O)N1CC[C@H]1C(=O)NCc1ccc(/C(N)=N/O)cc1)C1CCCCC1 | inactive |  |
| O=C(CC(=O)C(F)(F)C(F)(F)C(F)(F)F)c1cccs1 | inactive | 66 µM (active) |
| C=CC(=O)OCCC(F)(F)C(F)(F)C(F)(F)C(F)(F)C(F)(F)C(F)(F)C(F)(F)C(F)(F)F | inactive |  |

| SMILES | outcome | AC50 |
| --- | --- | --- |
| c1cc[nH]c1 | inactive |  |
| CCc1ccccc1O | inactive |  |
| CCCCCCc1ccc(N)cc1 | inactive |  |
| COc1ccccc1NC(=O)c1cc2ccccc2cc1O | inactive |  |
| C=COC(=O)C(C)(C)CCCCCC | inactive |  |
| O=C1OC(=O)c2cc(-c3ccc4c(c3)C(=O)OC4=O)ccc21 | inactive |  |
| Cc1cc(C(C)(C)C)c(O)c(C(C)(C)C)c1 | inactive | 14.6 µM (active) |
| CCCCCCCCCCCC(=O)O | inactive |  |
| CC1=CC(=O)c2ccccc2C1=O | inactive |  |
| CCCCCCCCCCCC | inactive |  |
| CC(O)COc1ccccc1 (stereo not drawn) | inactive |  |
| COc1ccc(C#N)cc1 | inactive |  |
| CCC(=O)O | inactive |  |
| O=C(C=C(O)C(F)(F)F)C(F)(F)F | inactive |  |
| O=C(O)C(=O)O | inactive |  |
| COC(=O)CC(C(C)=O)C(=O)OC (stereo not drawn) | inactive |  |
| FC(F)(F)N1C(F)(F)C(F)(F)OC(F)(F)C1(F)F | inactive |  |
| CC(C)CCOCCC(C)C | inactive |  |
| CCCCCCCCCCCCCCCC(=O)OC | inactive |  |
